KB-V1 MDR tox – qHTS assay for MDR1-selective chemotherapeutics: Primary screen using the drug-selected MDR subline cells KB-V1 | Potency, µM (doses to about 46.1 µM), usual class: cytotoxic | KB-V1 MDR cells viability, CellTiter-Glo, 72 h | actives 3.4% (n = 400,000); further: on the % scale 0 is the no-effect control and ±100 the full control effect; nearly all actives have a fitted effect of over 60% in size
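Compound-treated KB-V1 multidrug-resistant cells, 72 h, 37 degrees C; viability by CellTiter-Glo. Fitted qHTS curves give the values.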
KB-3-1 tox – qHTS assay for MDR1-selective chemotherapeutics: Primary screen using the parental adenocarcinoma cell KB-3-1 | KB-3-1 viability, CellTiter-Glo ATP luminescence, 72 h | Potency, µM (doses to about 46.1 µM), actives largely listed as cytotoxic | actives 1.4% (n = 400,000) | AID 1347075, 2019; further: on the % scale 0 is the no-effect control and ±100 the full control effect; nearly all actives have a fitted effect of over 60% in size
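Screening of KB-3-1 cells (DMEM, 10% FBS, phenol-red free) ran from lowest to highest compound concentration; after 72 h at 37 °C viability was read luminescently and curves fitted.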
MCF10A rereplic – A quantitative high throughput screen for small molecules that induce DNA re-replication in MCF 10a normal breast cells; MCF 10A DNA re-replication, Hoechst nuclear intensity, 48 h; Potency, µM (series often up to 46.1 µM), for inactives: top-dose activity, positive = re-replication, hits mostly activators; actives 2.9% (n = 350,000); further: % of control where 0% means no effect; nearly all actives have a fitted effect of over 50% in size
SW480 rereplic – A quantitative high throughput screen for small molecules that induce DNA re-replication in SW480 colon adenocarcinoma cells | SW480 DNA re-replication, Hoechst DNA content imaging, 48 h | AID 624297, 2012 | Potency, µM (series often up to 46.1 µM), inactives show at the highest dose re-replication activation, actives largely listed as activators | actives 1.8% (n = 340,000); further: % of control where 0% means no effect; nearly all actives have a fitted effect of over 55% in size
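Quantitative HTS format with DMSO vehicle controls; 48 hr drug incubation at 37 C, then 40 min Hoechst staining and scanning imager measurement at 405 nm excitation.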
ELG1 repair inh – qHTS screen for small molecules that inhibit ELG1-dependent DNA repair in human embryonic kidney (HEK293T) cells expressing luciferase-tagged ELG1; actives 2.3% (n = 330,000); AID 504467, 2011; HEK293T ELG1-luciferase reporter, luminescence, 16 h; DNA damage induced by 5-fluorouridine; Potency, µM (titrated, usually from 46.1 µM), without a hit: top-dose activity change, negative = inhibition, hits mostly inhibitors; further: on the % scale 0 is the no-effect control and ±100 the full control effect; nearly all actives have a fitted effect of over 55% in size
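Cells (2,000 per well) received 5-fluorouridine plus test compound or DMSO and were incubated 16 hr at 37 °C, 5% CO2. Luciferase activity was read by luminescence 30 min after ONE-Glo addition; signal suppression marked inhibition of damage-induced ELG1 function.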
The depositor's hits bear a star; i = inactive; ? = inconclusive; · = no result given; [ ] = remark or other dose. Only some compounds are listed: those with a hit (about 8.1% of all), similar ones and a draw of the others. The call rests on the fitted dose curve; in most records, active means well fitted curve in the direction sought with a large enough effect; inconclusive means small, poorly fitted or top-dose-only effect, or another doubt; inactive means no such curve, though single readings can be large; an effect the other way counts as inactive or inconclusive. Potency means the concentration at half of the fitted maximal effect.

SMILES	KB-V1 MDR tox	KB-3-1 tox	MCF10A rereplic	SW480 rereplic	ELG1 repair inh
COc1cc(C2C3=C(CCCC3=O)Nc3ccc4ncccc4c32)ccc1O (configuration not stated)	i	?	14.6µM*	23.1µM*	?
Cc1ccc2[nH]c3c(c2c1)CN(C(=O)CN1CCCCC1)CC3	i	i	?	-13.3%	-9.4%
N#Cc1ccc(-c2nc3ccccc3nc2-c2ccccc2)cc1C#N	?	i	2.2%	-7.4%	16.4µM*
O=C(C[C@@H]1C/C=C\C[C@H](NC(=O)OCC2c3ccccc3-c3ccccc32)C(=O)OC[C@H]2CCCN2C1=O)N[C@@H](CO)Cc1ccccc1	?	i	3.4%	-8.8%[9.22 µM]	14.6µM*
COc1ccc(-c2noc(-c3ccc(NCc4ccco4)c([N+](=O)[O-])c3)n2)cc1	i	i	·	·	·
O=C(Nc1ccc(CN2CCOCC2)cc1)c1ccc(Br)cc1	i	i	?	-15.6%	-6.5%
COC(=O)Nc1ccc(S(=O)(=O)N2c3ccccc3CCC2C)cc1 (configuration not stated)	4.11µM*	7.31µM*	-0.9%	9.4%	?
COc1ccc(N2CCc3c(C)nc4c(OC)cccc4c32)cc1	?	4.61µM*	?	?	?
CC(=O)Nc1ccc(CN2CCN(CC=C(C)C)C(CCO)C2)cc1 (configuration not stated)	i	i	0.3%	0.4%	-1.8%
CN(C)c1ccc(/C=C/c2nc3ccccc3o2)cc1	i	i	·	·	·
COc1ccc(CNC(=O)N2CCN(C(=O)c3ccccc3)CC2)cc1	i	i	-0.1%	-102.0%	0.2%
C[C@@H]1CCCCO[C@@H](CN(C)S(=O)(=O)c2cn(C)cn2)[C@@H](C)CN([C@H](C)CO)C(=O)c2cc(N(C)C)ccc2O1	i	i	·	·	·
Cc1ccc(S(=O)(=O)NC(=O)C2(C)CCN2C(=O)COc2ccc(Cl)cc2)nc1 (configuration not stated)	i	i	·	·	·
Cc1cc(-c2ccc(S(=O)(=O)N(C)c3ccc(C)c(C)c3)s2)on1	7.31µM*	13µM*	10.3µM*	?	-12.5%
Cc1ccc(C(=O)O/N=C\c2ccc(N3CCCCC3)c([N+](=O)[O-])c2)cc1	7.31µM*	?	9.4%	-1.1%	8.3%
Cc1c(O)ccc2c(CN(C)Cc3ccccc3)cc(=O)oc12	i	i	-36.0%	18.4µM*	13µM*
COC(=O)/C=C1\SC(=NC(=O)c2ccc(OC)cc2)NC1=O	i	i	-1.7%	-3.9%	0.3%
CC(=O)c1c(C)[nH]c(C(=O)OCc2ccc(F)cc2Cl)c1C	?	?	12.8%	2.5%	9.2µM*
CC1=C(C(=O)NCc2ccccc2C)C2(CCCCCC2)OC1=O	i	i	·	·	·
COc1ccc(C(=O)Nc2ccc(S(=O)(=O)N(Cc3ccccc3)c3ccccc3)cc2)cc1	2.31µM*	i	·	·	·
Cn1nc(C(F)(F)F)c(C(=O)Nc2ccc(F)cc2F)c1Oc1cccc(Cl)c1	?	i	-10.7%	0.1%	-1.4%
COc1ccc(Br)cc1CN(C)C(C)C(=O)Nc1cccc(C(C)=O)c1 (configuration not stated)	?	i	20.4%	5.9%	25.9µM*
O=C(NCc1ccccc1)c1ccc(CS(=O)(=O)Cc2ccccc2F)o1	16.4µM*	i	-2.6%	-20.5%	?
Cc1cnc(CNC(=O)c2ccc3oc(C(C)C)nc3c2)[nH]1	?	i	-12.0%	-26.1%	?
Cc1ccc(-c2cnc(C3CC3)o2)cc1S(=O)(=O)Nc1ccccc1	?	7.31µM*	?	-5.4%	-19.7%
COc1cc(C2C3=C(CCCC3=O)Nc3[nH]n(-c4ccccc4)c(=O)c32)cc(OC)c1OC (configuration not stated)	i	i	-18.3%	-1.4%	10.7%
Cc1ccc(S(=O)(=O)c2cc3c(=O)n4ccccc4nc3n(CC3CCCO3)c2=N)cc1C (configuration not stated)	4.61µM*	i	-16.8%	15.8%	7.0%
COc1cc(CNC(=O)c2cc(-c3cc(Cl)ccc3C)n[nH]2)cc(OC)c1	i	i	·	·	·
Cc1cccc(C)c1NC(=O)C(c1ccccc1)n1c(=O)c(-c2ccco2)nc2ccccc21 (configuration not stated)	?	i	·	·	·

High-throughput results from PubChem BioAssay.
